Assay outcomes (PubChem BioAssay)
Only some compounds are listed: those with a hit (about 2.2% of all), similar ones and a draw of the others.
NTR1 ag: agonists of human NTR1, primary screen, imaging, U2OS cells, beta-arrestin-GFP, high content | Neurotensin receptor type 1 (Homo sapiens), P30989 | NTR1-U2OS beta-arrestin-GFP spot imaging, agonist mode | activation, % at 20 µM | 330,000 compounds, 0.17% hits | AID 493036, 2011;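 active = activation at or above 40% of the spot to cytoplasm intensity ratio, with at least 20 cells analyzed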;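 note: 0% = DMSO without peptide and 100% = 100 nM NTR1 peptide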
Target sequence (P30989 whole entry, looked up): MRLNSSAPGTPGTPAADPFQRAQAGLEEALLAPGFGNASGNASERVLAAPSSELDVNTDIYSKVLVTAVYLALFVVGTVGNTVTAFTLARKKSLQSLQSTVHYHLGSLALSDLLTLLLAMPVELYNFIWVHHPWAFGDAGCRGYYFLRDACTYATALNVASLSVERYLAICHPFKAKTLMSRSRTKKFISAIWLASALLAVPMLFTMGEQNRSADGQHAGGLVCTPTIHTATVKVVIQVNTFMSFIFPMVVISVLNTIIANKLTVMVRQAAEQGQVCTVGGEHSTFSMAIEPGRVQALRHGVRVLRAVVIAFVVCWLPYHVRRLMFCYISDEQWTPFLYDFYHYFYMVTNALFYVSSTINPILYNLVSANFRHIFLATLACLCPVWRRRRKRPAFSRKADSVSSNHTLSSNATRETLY
CHO-K1 Ca PAM: nonselective calcium activators in parental CHO-K1 cells, primary screen, counter-screen for M1 PAM project, cell-based, Fluo-8 calcium fluorescence, full deck, 1536-well. ATP EC20; 0% at ATP EC20, 100% at ATP max. activation, % at 3 µM. 360,000 compounds, 0.02% hits;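 active = activation above the run cutoff, the mean activation of all test compounds plus 3 SD, cut at about 40% in these data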;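 note: peak over basal fluorescence ratio in a 140 s read after ATP addition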
M1 ag parental: counter-screen for M1 agonists: effect in parental CHO-K1 cells; Fluo-8 calcium fluorescence; scaled to maximal ATP response, vehicle zero; activation, % at 3 µM; 360,000 compounds, 0.48% hits; AID 602248, 2012; in the data active = activation above about 15%;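 note: untransfected CHO-K1 host cells lacking M1 receptor as counterscreen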
TMEM16A inh: TMEM16A chloride channel inhibitors, primary screen, cell-based, HTS; 310,000 compounds, 1.2% hits; normalized B-score (activity score, 25-100; higher = stronger inhibition) at 10 µM; HEK293 TMEM16A/YFP iodide influx fluorescence, ionomycin; Anoctamin-1 (Mus musculus), Q8BHY3;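 active = ratio plate-corrected score three or more library SD toward inhibition, starting fluorescence score within five deviations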;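 note: score derived from kinetic fluorescence span divided by baseline fluorescence per well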
CHO-K1 Ca antag: counter-screen for M1 antagonists: effect in parental CHO-K1 cells; AID 602250; 360,000 compounds, 0.6% hits; ATP-induced calcium, Fluo-8 fluorescence; inhibition, % at 3 µM;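 active = inhibition above a per-plate cutoff, the plate's mean sample inhibition plus 3 SD, cut at about 24% in these data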;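 note: 0% = DMSO plus EC80 ATP and 100% = DMSO alone without ATP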
TMEM16A act: TMEM16A chloride channel activators or potentiators, primary screen, cell-based, HTS | Anoctamin-1 (Mus musculus), Q8BHY3 | 340,000 compounds, 0.3% hits | B-score at 10 µM | HEK293 TMEM16A/YFP-H148Q/I152L, iodide quench fluorescence; hits give low values;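 active = fluorescence-ratio B-score plate-corrected deviation score at least 3 library SD below zero, with starting fluorescence score within 5 deviations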;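 note: channel opened by trigger with iodide after compound preincubation; score built on the fluorescence ratio of max minus min over baseline; more negative score means more quench and so TMEM16A activation or potentiation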
TMEM16A reconf: TMEM16A chloride channel inhibitors, confirmation, cell-based, re-confirmation; shares compounds with TMEM16A inh; HEK293 TMEM16A/YFP-H148Q, iodide quench fluorescence; ionomycin added to raise cell calcium; inhibition, % at 10 µM; 2,300 compounds, 39% hits; AID 652189, 2013;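 active = mean duplicate percent inhibition, scaled so buffer wells are 0 and the reference blocker 100, over three buffer SD above buffer mean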
TMEM16A Ca cntr: calcium mobilization in TMEM16A/YFP HEK293 cells, confirmation, counter-screen for TMEM16A inhibitor project | AID 652231, 2013 | calcium response (% of ionomycin), % at 10 µM | shares compounds with TMEM16A inh | Fluo4 calcium mobilization | 2,300 compounds, 2% hits;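 active = duplicate-averaged calcium signal over 20% of the ionomycin maximum, relative to buffer baseline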;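 note: each well's signal is peak minus trough fluorescence divided by its pre-addition baseline; 0% = buffer wells and 100% = ionomycin wells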
Parental YFP cnt: iodide YFP quench changes in parental YFP-HEK293, counter-screen for TMEM16A inhibitor project, cell-based. shares compounds with TMEM16A inh. ionomycin. YFP ratio F(max-min)/F0 at 10 µM. 2,300 tested, under 10 active. AID 652233, 2013;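 active = yellow fluorescent protein signal ratio exceeding the buffer control mean by over 5 SD of those controls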;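 note: ratio is mean of duplicate wells from kinetic YFP trace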
ClC-1 rat inh: ClC-1 chloride channel inhibition, selectivity assay for TMEM16A inhibitor project, cell-based, voltage-dependent ClC-1; shares compounds with TMEM16A inh; CHO ClC-1-YFP, iodide influx fluorescence quench; iodide control reads 0, buffer control 100; ratio percent, % at 10 µM; 2,300 tested, under 10 active; AID 652236, 2013;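 active = duplicate-mean ratio percent above the mean of iodide-only control wells, which defines zero, plus 5 of their SD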;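 note: higher percent means stronger block of ClC-1 iodide influx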
An asterisk follows results filed as active; i = inactive; . = not tested or not shown.

SMILES | NTR1 ag | CHO-K1 Ca PAM | M1 ag parental | TMEM16A inh | CHO-K1 Ca antag | TMEM16A act | TMEM16A reconf | TMEM16A Ca cntr | Parental YFP cnt | ClC-1 rat inh
COc1ccc(S(=O)(=O)N2CCCCC2c2cc(C(=O)Nc3ccc(F)c(Cl)c3)no2)cc1 (stereo not given) | . | -6.4 | 0.8 | . | -6.2 | . | . | . | . | .
COc1ccccc1NC(=O)N(C)C[C@@H]1OCc2cnnn2CCCC(=O)N([C@@H](C)CO)C[C@@H]1C | . | -3.3 | 0.1 | . | -6.6 | . | . | . | . | .
Cc1ccc(Cn2ncc3c(N4CCN(C)CC4)ncnc32)cc1 | 0.0 | -3.6 | 5.2 | i | -12.1 | i | . | . | . | .
O=S(=O)(Nc1ccccc1O)c1ccc(-c2ccccc2)cc1 | 4.6 | 1.8 | 8.2 | 100* | -7.5 | i | 57.5%* | i | -1.06 | -24.0
C[C@H](NC(=O)c1ccccc1Cl)C(=O)OC(C(=O)Nc1cc(C(F)(F)F)ccc1Cl)c1ccccc1 (stereo not given in full) | 2.9 | -5.2 | 0.5 | 25* | 1.8 | i | i | i | -1.37 | -5.5
Cc1cccc(NC(=O)c2c(F)c(F)c(F)c(F)c2F)c1 | -1.1 | 0.6 | 1.2 | i | 6.4 | i | . | . | . | .
Cc1ccccc1N1CCN(c2ncnc3c2cnn3Cc2ccc(Cl)cc2)CC1 | 3.6 | 14.7 | 1.0 | i | -10.5 | i | . | . | . | .
CCN(Cc1ccccc1)C(c1ccc(C)cc1)c1nnnn1C(C)(C)CC (stereo not given) | 2.0 | -4.7 | -0.5 | 100* | 16.4 | i | i | i | -1.48 | 0.0
O=C(Nc1ccccc1)c1ccc(S(=O)(=O)N2CCCCC2)cc1 | -0.5 | 18.6 | 4.0 | i | -5.4 | i | . | . | . | .
Cc1nc2ccccc2n1Cc1ccc(Cl)cc1 | 2.8 | -11.6 | 9.2 | 25* | 33.2* | i | 42.0%* | i | -1.09 | -25.5
CC(=O)Nc1cccc(C(=O)OCC(=O)NC(=O)NC2CCCC2)c1 | . | -7.2 | 2.0 | . | -3.2 | . | . | . | . | .
COc1ccc(COC(=O)c2ccc(S(=O)(=O)N3CCC(C)CC3)cc2)cc1 | 7.2 | 12.8 | 1.1 | i | 10.8 | i | . | . | . | .
CC(=O)Nc1nc(-c2ccc3c(c2)CC(C)N3C(=O)C2CC2)c(C)s1 (stereo not given) | -0.8 | -3.2 | 0.5 | i | -14.7 | i | . | . | . | .
CCSc1nnc(NC(=O)C2CSC3(C)CCC(=O)N23)s1 (stereo not given) | 0.4 | 9.6 | 0.3 | . | -10.2 | i | . | . | . | .
CCOc1ccc(CN(C)C(=O)[C@H](Cc2ccccc2)NC(=O)OCc2ccccc2)cc1OC | 1.3 | 13.1 | 6.0 | 25* | -8.1 | i | i | i | -1.06 | -7.0
Cc1ccc(Cc2nnc(SCC(=O)Nc3ccccc3Cl)[nH]c2=O)cc1 | 1.2 | -28.0 | -0.4 | i | 14.1 | i | . | . | . | .
CC(=O)Nc1cccc(N(C)S(C)(=O)=O)c1 | -0.9 | 12.4 | 0.4 | i | -11.3 | i | . | . | . | .
CN(C)c1ccc(NC(=S)Nc2ccc3c(c2)c(=O)n(C)n3-c2ccc(C(C)(C)C)cc2)cc1 | . | 2.7 | 0.0 | . | 9.1 | . | . | . | . | .
Cn1c(=O)[nH]c(=O)c2c1nc(N1CCc3ccccc3C1)n2CCSc1nc2ccccc2s1 | 14.6 | 23.8 | 0.3 | i | -14.0 | i | . | . | . | .
CCC1Cc2[nH][nH]c(=O)c2C(CC)O1 (stereo not given) | . | -3.4 | 0.1 | . | -5.8 | . | . | . | . | .
Cc1ccc(-n2c(SCC(N)=O)nc3c(c2=O)C2(CCCC2)Cc2ccccc2-3)cc1 | 36.4 | 23.2 | 2.5 | 25* | -11.8 | i | 39.0%* | i | -1.32 | -4.5
O=S(=O)(Nc1nc2ccccc2nc1N1CCN(c2ccccc2F)CC1)c1ccc(Cl)cc1 | 9.9 | 11.0 | 0.3 | 100* | 3.5 | i | 38.0%* | i | -0.99 | -10.5
Cc1ccc(C)c(NC(=O)CSc2nnc(-c3ccccc3)o2)c1 | 0.4 | 20.1 | 0.9 | 100* | -9.7 | i | i | i | -0.991 | -8.5
CC(C)[C@H](NC(=O)c1ccccc1Cl)C(=O)OCC(=O)NCc1ccc2c(c1)OCO2 | -1.4 | 4.4 | 0.6 | . | -10.3 | . | . | . | . | .
O=C(CCCOc1ccc(Cl)cc1)N1CCOCC1 | -1.7 | 16.4 | 0.4 | i | -9.8 | i | . | . | . | .
SMILES | NTR1 ag | CHO-K1 Ca PAM | M1 ag parental | TMEM16A inh | CHO-K1 Ca antag | TMEM16A act | TMEM16A reconf | TMEM16A Ca cntr | Parental YFP cnt | ClC-1 rat inh
CC(=O)N1CCN(CC(=O)Nc2cc(S(=O)(=O)N3CCCCC3)ccc2C)CC1 | -1.1 | 9.7 | 0.9 | . | -21.9 | i | . | . | . | .
CC(=O)N1CCSc2ccc(S(=O)(=O)NCCc3ccc(Cl)cc3)cc21 | 1.6 | 1.4 | 13.6 | 100* | -9.1 | i | 34.0%* | i | -0.86 | -11.0
COc1ccc(-c2cn(Cc3ccc(C(=O)c4ccccc4)cc3)nn2)cc1 | -3.1 | . | . | 25* | . | . | 27.0%* | i | -0.865 | -16.5
COc1ccc(Cl)cc1NC(=O)CSc1nnc(Cc2ccc(C)cc2)c(=O)[nH]1 | -0.5 | -15.0 | 0.0 | 25* | 6.5 | i | i | i | -0.944 | -17.0
CC(Oc1ccccc1)c1ccnn1S(C)(=O)=O (stereo not given) | 0.9 | -2.5 | 0.0 | i | -5.2 | i | . | . | . | .
CCOc1ccc(Cl)cc1-c1cc(C(=O)Nc2ccc(Br)cc2)[nH]n1 | . | 19.4 | 0.2 | . | 6.0 | . | . | . | . | .
O=C(CSc1ccc(F)cc1)N1CCC(c2nc3ccccc3s2)CC1 | 0.8 | 3.7 | 6.3 | 100* | 2.7 | i | 29.0%* | i | -1.18 | -6.5
